{"source": "the supplement of paper PMC6607015", "note": "Counter-ions that a name gives are not always drawn."}
{"tested_on": "A431", "experiment": "whole-cell filipin (free cholesterol) integrated intensity, Z-score; higher = more cholesterol staining", "conditions": "compound concentration in added solution (µM; 5 µl added to 20 µl cells): 10; 18 h", "summary_of_the_method": "(§1)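 After 18 h on 5 µl of 10 µM compound solution in duplicate 384-well imaging plates, HeLa MZ or A431 cells, seeded at 3,500 per well in 20 µl, were fixed with 4% PFA. They were then labelled with 6C4 anti-LBPA antibody, filipin, propidium iodide and CellTracker green, and four 20× fields were recorded per well. Integrated LBPA or filipin intensity per cell, whole-cell or within LBPA endosomes, came from MetaXpress segmentation and was normalised to Z-scores in AcuityXpress.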"}
{"compound": "NNc1nncc2ccccc12", "note": "[Hydralazine hydrochloride]", "whole-cell filipin (z-score)": -0.55}
{"compound": "CNC[C@H](O)[C@@H](O)[C@H](O)[C@H](O)CO", "note": "[Meglumine]", "whole-cell filipin (z-score)": -0.386}
{"compound": "CCCc1cc(C(N)=S)ccn1", "note": "[Prothionamide]", "whole-cell filipin (z-score)": 0.0431}
{"compound": "CC(=O)Nc1ccc(OCC(O)CNC(C)C)cc1", "note": "(stereo unspecified) [Practolol]", "whole-cell filipin (z-score)": -0.908}
{"compound": "NCCc1ccc(O)c(O)c1", "note": "[Dopamine hydrochloride]", "whole-cell filipin (z-score)": 0.184}
{"compound": "C#C[C@]1(O)CC[C@H]2[C@@H]3CCC4=Cc5oncc5C[C@]4(C)[C@H]3CC[C@@]21C", "note": "[Danazol]", "whole-cell filipin (z-score)": -0.615}
{"compound": "CC(=O)O[C@H]1C[C@@H]2CC[C@@H]3[C@H](CC[C@@]4(C)[C@H]3C[C@H]([N+]3(C)CCCCC3)[C@@H]4OC(C)=O)[C@@]2(C)C[C@@H]1N1CCCCC1", "note": "[Vecuronium bromide]", "whole-cell filipin (z-score)": 0.0669}
{"compound": "CCOc1nc2cccc(C(=O)O)c2n1Cc1ccc(-c2ccccc2-c2nnn[nH]2)cc1", "note": "[Candesartan]", "whole-cell filipin (z-score)": 0.0521}
{"compound": "O=C(CCNNC(=O)c1ccncc1)NCc1ccccc1", "note": "[Nialamide]", "whole-cell filipin (z-score)": -0.078}
{"compound": "NC(Cc1cc(I)c(Oc2cc(I)c(O)c(I)c2)c(I)c1)C(=O)O", "note": "(stereo unspecified) [Thyroxine (L)]", "whole-cell filipin (z-score)": -1.1}
{"compound": "Nc1ccc(/N=N/c2ccccc2)c(N)n1", "note": "[Phenazopyridine hydrochloride]", "whole-cell filipin (z-score)": -0.169}
{"compound": "CC(=O)CC(c1ccccc1)c1c(O)c2ccccc2oc1=O", "note": "(stereo unspecified) [Warfarin]", "whole-cell filipin (z-score)": 0.206}
{"compound": "O=C1CCc2cc(OCCCCc3nnnn3C3CCCCC3)ccc2N1", "note": "[Cilostazol]", "whole-cell filipin (z-score)": -0.68}
{"compound": "NC(=O)N1c2ccccc2CC(=O)c2ccccc21", "note": "[Oxcarbazepine]", "whole-cell filipin (z-score)": -0.767}
{"compound": "Cc1c(Nc2ncccc2C(=O)O)cccc1C(F)(F)F", "note": "[Flunixin meglumine]", "whole-cell filipin (z-score)": -0.493}
{"compound": "CCn1cc(C(=O)O)c(=O)c2cnc(N3CCCC3)nc21", "note": "[Piromidic acid]", "whole-cell filipin (z-score)": -0.293}
{"compound": "CNC1(C)C2CCC(C2)C1(C)C", "note": "(stereo unspecified) [Mecamylamine hydrochloride]", "whole-cell filipin (z-score)": -0.41}
{"compound": "CN(Cc1ccc(C(C)(C)C)cc1)Cc1cccc2ccccc12", "note": "[Butenafine Hydrochloride]", "whole-cell filipin (z-score)": -0.644}
{"compound": "CC[N+](C)(CC)CCC[n+]1c(-c2ccccc2)c2cc(N)ccc2c2ccc(N)cc21", "note": "[Propidium iodide]", "whole-cell filipin (z-score)": -0.548}
{"compound": "CC#C[C@]1(O)CC[C@H]2[C@@H]3CCC4=CC(=O)CCC4=C3[C@@H](c3ccc(N(C)C)cc3)C[C@@]21C", "note": "[Mifepristone]", "whole-cell filipin (z-score)": -0.703}
{"compound": "C[C@]12CCC(=O)C=C1CC[C@@H]1[C@@H]2[C@@H](O)C[C@@]2(C)[C@H]1CC[C@]2(O)C(=O)CO", "note": "[Hydrocortisone base]", "whole-cell filipin (z-score)": -0.675}
{"compound": "CC[N+](CC)(CC)CCOc1cccc(OCC[N+](CC)(CC)CC)c1OCC[N+](CC)(CC)CC", "note": "[Gallamine triethiodide]", "whole-cell filipin (z-score)": -0.891}
{"compound": "O=C(NC(Cc1cc(=O)[nH]c2ccccc12)C(=O)O)c1ccc(Cl)cc1", "note": "(stereo unspecified) [Rebamipide]", "whole-cell filipin (z-score)": -0.0406}
{"compound": "OC(CCN1CCCCC1)(c1ccccc1)C1CCCCC1", "note": "(stereo unspecified) [Trihexyphenidyl-D,L Hydrochloride]", "whole-cell filipin (z-score)": 0.138}
{"compound": "Nc1ccn([C@@H]2CS[C@H](CO)O2)c(=O)n1", "note": "[Lamivudine]", "whole-cell filipin (z-score)": -0.233}
{"compound": "COc1ccccc1OCC(O)CN1CCN(CC(=O)Nc2c(C)cccc2C)CC1", "note": "(stereo unspecified) [Ranolazine]", "whole-cell filipin (z-score)": -0.112}
{"tested_on": "HeLa MZ", "experiment": "whole-cell filipin (free cholesterol) integrated intensity, Z-score; higher = more cholesterol staining", "conditions": "compound concentration in added solution (µM; 5 µl added to 20 µl cells): 10; 18 h", "summary_of_the_method": "as §1"}
{"compound": "CCOc1cc(CC(=O)N[C@@H](CC(C)C)c2ccccc2N2CCCCC2)ccc1C(=O)O", "note": "[Repaglinide]", "whole-cell filipin (z-score)": 0.153}
{"compound": "Cc1cn[nH]c1", "note": "[Fomepizole]", "whole-cell filipin (z-score)": -0.874}
{"compound": "CNCC[C@@H](Oc1ccccc1C)c1ccccc1", "note": "[Tomoxetine hydrochloride]", "whole-cell filipin (z-score)": -0.417}
{"compound": "O=C(Nc1cccc2c(=O)cc(-c3nnn[nH]3)oc12)c1ccc(OCCCCc2ccccc2)cc1", "note": "[Pranlukast]", "whole-cell filipin (z-score)": -0.657}
{"compound": "N#CC(c1ccc(Cl)cc1)c1c(Cl)cc(-n2ncc(=O)[nH]c2=O)cc1Cl", "note": "(stereo unspecified) [Diclazuril]", "whole-cell filipin (z-score)": 0.559}
{"compound": "CCCCC1C(=O)N(c2ccccc2)N(c2ccccc2)C1=O", "note": "[Phenylbutazone]", "whole-cell filipin (z-score)": 0.231}
{"compound": "CCN1CCCC1CNC(=O)c1cc(S(=O)(=O)CC)c(N)cc1OC", "note": "(stereo unspecified) [Amisulpride]", "whole-cell filipin (z-score)": -0.754}
{"compound": "CNC(C)CCC=C(C)C", "note": "(stereo unspecified) [Isometheptene mucate]", "whole-cell filipin (z-score)": -0.234}
{"compound": "CC(=O)Oc1cc(C(C)C)c(OCCN(C)C)cc1C", "note": "[Moxisylyte hydrochoride]", "whole-cell filipin (z-score)": -1.03}
{"compound": "CN1CCC[C@@H]1CCO[C@](C)(c1ccccc1)c1ccc(Cl)cc1", "note": "[Clemastine fumarate]", "whole-cell filipin (z-score)": -0.348}
{"compound": "Cc1nc2ccccn2c(=O)c1CCN1CCC(C(=O)c2ccc(F)cc2)CC1", "note": "[Pirenperone]", "whole-cell filipin (z-score)": 1.21}
{"compound": "NS(=O)(=O)c1cc(C2(O)NC(=O)c3ccccc32)ccc1Cl", "note": "(stereo unspecified) [Chlorthalidone]", "whole-cell filipin (z-score)": -0.924}
{"compound": "CC(=O)NS(=O)(=O)c1ccc(N)cc1", "note": "[Sulfacetamide sodic hydrate]", "whole-cell filipin (z-score)": -0.53}
{"compound": "NS(=O)(=O)c1cc(C(=O)O)c(NCc2ccco2)cc1Cl", "note": "[Furosemide]", "whole-cell filipin (z-score)": -0.823}
{"compound": "NNc1nncc2ccccc12", "note": "[Hydralazine hydrochloride]", "whole-cell filipin (z-score)": -0.572}
{"compound": "CNC[C@H](O)[C@@H](O)[C@H](O)[C@H](O)CO", "note": "[Meglumine]", "whole-cell filipin (z-score)": -0.451}
{"compound": "CCCc1cc(C(N)=S)ccn1", "note": "[Prothionamide]", "whole-cell filipin (z-score)": -0.0396}
{"compound": "CC(=O)Nc1ccc(OCC(O)CNC(C)C)cc1", "note": "(stereo unspecified) [Practolol]", "whole-cell filipin (z-score)": -0.531}
{"compound": "NCCc1ccc(O)c(O)c1", "note": "[Dopamine hydrochloride]", "whole-cell filipin (z-score)": -0.446}
{"compound": "C#C[C@]1(O)CC[C@H]2[C@@H]3CCC4=Cc5oncc5C[C@]4(C)[C@H]3CC[C@@]21C", "note": "[Danazol]", "whole-cell filipin (z-score)": -0.566}
{"compound": "CC(=O)O[C@H]1C[C@@H]2CC[C@@H]3[C@H](CC[C@@]4(C)[C@H]3C[C@H]([N+]3(C)CCCCC3)[C@@H]4OC(C)=O)[C@@]2(C)C[C@@H]1N1CCCCC1", "note": "[Vecuronium bromide]", "whole-cell filipin (z-score)": -0.181}
{"compound": "CCOc1nc2cccc(C(=O)O)c2n1Cc1ccc(-c2ccccc2-c2nnn[nH]2)cc1", "note": "[Candesartan]", "whole-cell filipin (z-score)": 0.386}
{"compound": "O=C(CCNNC(=O)c1ccncc1)NCc1ccccc1", "note": "[Nialamide]", "whole-cell filipin (z-score)": -0.132}
{"compound": "NC(Cc1cc(I)c(Oc2cc(I)c(O)c(I)c2)c(I)c1)C(=O)O", "note": "(stereo unspecified) [Thyroxine (L)]", "whole-cell filipin (z-score)": -0.619}
{"compound": "Nc1ccc(/N=N/c2ccccc2)c(N)n1", "note": "[Phenazopyridine hydrochloride]", "whole-cell filipin (z-score)": -0.724}
{"compound": "CC(=O)CC(c1ccccc1)c1c(O)c2ccccc2oc1=O", "note": "(stereo unspecified) [Warfarin]", "whole-cell filipin (z-score)": 0.0343}
{"compound": "O=C1CCc2cc(OCCCCc3nnnn3C3CCCCC3)ccc2N1", "note": "[Cilostazol]", "whole-cell filipin (z-score)": -0.703}
{"compound": "NC(=O)N1c2ccccc2CC(=O)c2ccccc21", "note": "[Oxcarbazepine]", "whole-cell filipin (z-score)": -1.13}
{"compound": "Cc1c(Nc2ncccc2C(=O)O)cccc1C(F)(F)F", "note": "[Flunixin meglumine]", "whole-cell filipin (z-score)": -0.611}
{"compound": "CCn1cc(C(=O)O)c(=O)c2cnc(N3CCCC3)nc21", "note": "[Piromidic acid]", "whole-cell filipin (z-score)": 0.123}
{"compound": "CNC1(C)C2CCC(C2)C1(C)C", "note": "(stereo unspecified) [Mecamylamine hydrochloride]", "whole-cell filipin (z-score)": -0.324}
{"compound": "CN(Cc1ccc(C(C)(C)C)cc1)Cc1cccc2ccccc12", "note": "[Butenafine Hydrochloride]", "whole-cell filipin (z-score)": -0.481}
{"compound": "CC[N+](C)(CC)CCC[n+]1c(-c2ccccc2)c2cc(N)ccc2c2ccc(N)cc21", "note": "[Propidium iodide]", "whole-cell filipin (z-score)": -0.836}
{"compound": "CC#C[C@]1(O)CC[C@H]2[C@@H]3CCC4=CC(=O)CCC4=C3[C@@H](c3ccc(N(C)C)cc3)C[C@@]21C", "note": "[Mifepristone]", "whole-cell filipin (z-score)": -0.6}
{"compound": "C[C@]12CCC(=O)C=C1CC[C@@H]1[C@@H]2[C@@H](O)C[C@@]2(C)[C@H]1CC[C@]2(O)C(=O)CO", "note": "[Hydrocortisone base]", "whole-cell filipin (z-score)": -0.6}
{"compound": "CC[N+](CC)(CC)CCOc1cccc(OCC[N+](CC)(CC)CC)c1OCC[N+](CC)(CC)CC", "note": "[Gallamine triethiodide]", "whole-cell filipin (z-score)": -0.384}
{"compound": "O=C(NC(Cc1cc(=O)[nH]c2ccccc12)C(=O)O)c1ccc(Cl)cc1", "note": "(stereo unspecified) [Rebamipide]", "whole-cell filipin (z-score)": 0.196}
{"compound": "OC(CCN1CCCCC1)(c1ccccc1)C1CCCCC1", "note": "(stereo unspecified) [Trihexyphenidyl-D,L Hydrochloride]", "whole-cell filipin (z-score)": -0.301}
{"compound": "Nc1ccn([C@@H]2CS[C@H](CO)O2)c(=O)n1", "note": "[Lamivudine]", "whole-cell filipin (z-score)": -0.14}
{"compound": "COc1ccccc1OCC(O)CN1CCN(CC(=O)Nc2c(C)cccc2C)CC1", "note": "(stereo unspecified) [Ranolazine]", "whole-cell filipin (z-score)": -0.533}
